In PubChem BioAssay:
Residues, ends and D or L forms follow the SMILES beside them. *: point of attachment. Cbz = O=C(OCc1ccccc1)*; CH2Cl = ClC*

How the values were obtained:
[1] = target: Tumor necrosis factor receptor superfamily member 10B (Homo sapiens) (UniProt O14763); test: caspase-8 TRAIL sensitization, hit retest, confirmation, cell-based, NB7+caspase-8, with/without TRAIL, luminescence panel (AID 651596); details: NB7 neuroblastoma + caspase-8, TRAIL sensitization, luminescence viability, with TRAIL, mean of runs, at 10 µM, stronger effect = higher value
Chain of Tumor necrosis factor receptor superfamily member 10B (Homo sapiens) (O14763 whole entry, looked up): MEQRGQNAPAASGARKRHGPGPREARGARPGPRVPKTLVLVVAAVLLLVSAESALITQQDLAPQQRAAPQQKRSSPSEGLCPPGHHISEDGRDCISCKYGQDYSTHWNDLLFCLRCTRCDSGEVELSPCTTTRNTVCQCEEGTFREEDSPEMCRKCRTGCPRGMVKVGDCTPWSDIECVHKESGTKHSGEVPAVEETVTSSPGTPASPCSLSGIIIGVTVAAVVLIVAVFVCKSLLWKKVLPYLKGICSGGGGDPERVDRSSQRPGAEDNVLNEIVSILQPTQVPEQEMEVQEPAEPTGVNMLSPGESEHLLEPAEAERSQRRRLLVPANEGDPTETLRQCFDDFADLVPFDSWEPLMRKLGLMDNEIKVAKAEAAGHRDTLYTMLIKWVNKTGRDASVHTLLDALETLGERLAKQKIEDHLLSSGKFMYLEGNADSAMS

[2] = as above; details: NB7 neuroblastoma + caspase-8, without TRAIL, luminescence viability, without TRAIL, mean of runs, at 10 µM

SMILES	activity [1]	activity [2]
O=S1(=O)CC(c2ccccc2)=NN=C(c2ccccc2)C1	79%	75.8%
O=C(Nc1cccc(-n2cnnn2)c1)c1ccc(C(F)(F)F)cc1	21.7%	10.3%
CC1(C(=O)N/N=C/c2c(F)c(F)c(F)c(F)c2F)CC1(Cl)Cl (stereo not drawn)	91.5%	98.4%
COC(=O)c1c(NC(=O)c2nc3ccccc3s2)sc2c1CC(C)(C)NC2(C)C	87.8%	98.3%
O=C(c1ccc(CSc2nc3ccncc3[nH]2)cc1)N1CCCCCC1	85.7%	82.1%
Cc1onc(C(=O)N2CCN(C(c3ccccc3)c3ccccc3)CC2)c1[N+](=O)[O-]	99.8%	97%
CCOC(=O)Cc1csc(NC(=O)c2cc3c(s2)CCCC3)n1	56.7%	58.8%
O=C1Nc2cc(C(=O)NCCN3CCCCCC3)ccc2S/C1=C/c1ccccc1F	82.5%	96%
CN(C)C(=O)N1CCN(c2nc(-c3ccccc3)cs2)CC1	43.7%	48.5%
O=C1c2ccc(Cl)cc2S(=O)(=O)c2cccc(C(=O)N3CCN(c4ccc(Cl)cn4)CC3)c21	94.8%	83.5%
O=C(CSc1nnc(NC(=O)c2ccccc2)s1)NCc1ccco1	64.5%	73.1%
CSc1nnc(NC(=O)c2ccc3c(c2)OCO3)s1	76.5%	78.7%
CCN(CC)c1ccc(/C=N/NC(=O)c2ccccn2)cc1	57.3%	45.4%
CCOc1ccc(C(=O)Nc2ccc3c(c2)OCCO3)cc1	70.5%	61.4%
COc1ccc(-c2cc(C(=O)N3CCOCC3)no2)cc1	50.8%	49.9%
N/C(=N\OC(=O)c1ccccc1)c1ccn[nH]1	68.7%	68.1%
Cc1cc(C(=O)COC(=O)c2n[nH]c3ccccc23)c(C)n1C	62.2%	55.9%
C=C(C)c1nc(Oc2ccccc2)nc(Oc2ccccc2)n1	77%	77.6%
COc1cccc(-c2cc3nc(-c4ccccc4)cc(N4CCN(C(=O)c5ccoc5)CC4)n3n2)c1	82%	73.8%
CCN1CCN(Cc2ccc(NC(=O)c3cc(NC(=O)c4cc5cccc(OC)c5o4)cc(OC)c3)cc2C(F)(F)F)CC1	59.2%	79.5%
O=C(Nc1ccc(Cl)cc1)/C(=C/c1cccc(O)c1)c1nc2ccccc2s1	95.7%	98.1%
O=C(Nc1ccc(Cl)cn1)c1ccc2c(Cl)c3c(nc2c1)CCC3	56.8%	56.3%
C#CCSc1nnc(CSc2nc3ccccc3s2)n1-c1ccccc1	95.3%	94.8%
COc1ccc(C(=O)/C=C/Nc2cccc(O)c2)cc1	75.9%	42.4%

SMILES	activity [1]	activity [2]
COc1ccc(-c2cn3cc(C)ccc3n2)cc1Br	82.2%	77.3%
COC(=O)CSc1ncnc2c1sc1nc3c(cc12)COC(C)(C)C3	82.5%	86.8%
CSc1nnc(NC(=O)c2nc(S(=O)(=O)Cc3cccc(C)c3)ncc2Cl)s1	93%	88.3%
COn1c(SCc2cccc(Cl)c2)nc2ccccc2c1=O	52.4%	26.3%
Fc1ccc(-n2nnc(-c3cnc4ccccc4c3)n2)cc1	70.8%	63.9%
Cc1cccnc1NC(=O)c1sc2ccccc2c1Cl	33.3%	23.5%
c1ccc(-c2cn3c4c(sc3n2)CCCC4)cc1	94%	94%
O=C(Nc1ccc(NC(=O)c2ccco2)nc1)c1ccco1	71.2%	61.5%
Cn1c2ccccc2c(=O)c2ccc(C#CC3(O)CCCCC3)cc21	91.3%	83.4%
COc1ccc(/C=N/Nc2cc(C)nc(-n3nc(C)cc3C)n2)c(OC)c1	6.72%	12.9%
C/C(=N\NC(=O)c1ccccc1O)c1cccs1	68.1%	58.9%
Cc1ccc2nc(NC(=O)c3ccccc3F)sc2c1	67.5%	64%
CCOC(=O)[C@]12Cc3c(cc(OC)c(OC)c3OC)[C@H]1N(C1CCCCC1)C(=O)c1cc(OC)ccc12	61.2%	80.1%
NNc1nc(-c2ccccc2)nc2sc3c(c12)CCCC3	57.2%	54.4%
Cc1ccc(-n2c(C3CC3c3ccc(Cl)cc3)n[nH]c2=S)cc1 (stereo not drawn)	52.8%	46.7%
COc1ccc(NC(=O)c2ccc(OC)cc2)cc1	54.2%	42.5%
O=[N+]([O-])c1ccc(-[n+]2ccc3ccccc3c2)c([N+](=O)[O-])c1	93.3%	98.8%
O=C(NC1CC1)C1CCN(S(=O)(=O)c2ccc(Cl)c([N+](=O)[O-])c2)CC1	65.2%	88.2%
CCC(OC(=O)c1ccc(S(C)(=O)=O)c([N+](=O)[O-])c1)C(=O)NC1C2CC3CC(C2)CC1C3 (stereo not drawn)	79.5%	97.7%
CC(=O)n1cc(N(C(=O)CCl)c2ccccc2)c2ccccc21	99.6%	99.8%
Nc1nccc(-c2cc(-c3ccc(Cl)cc3Cl)no2)n1	62.4%	56.9%
CN1CC(=O)N2C(c3ccc(Cl)cc3)c3[nH]c4ccccc4c3C[C@H]2C1=O (stereo partly drawn)	94.7%	92.8%
CC(C)(C)OC(=O)NCCCC[C@H](NC(=O)c1[nH]cnc1C(=O)N[C@@H](Cc1ccccc1)C(=O)OC(C)(C)C)C(=O)OC(C)(C)C	84%	64.7%
CN(C)c1ccc(/C=N/NC(=O)c2ccccn2)cc1	74.7%	65.2%

SMILES	activity [1]	activity [2]
CCN1CCN(Cc2ccc(NC(=O)c3cc(NC(=O)c4cncc(-c5cccs5)c4)cc(OC)c3)cc2C(F)(F)F)CC1	68%	91.9%
CN1/C(=C/C(=O)c2cccs2)Sc2ccccc21	60%	47%
Clc1ccc(-n2cnc3c(Cl)ncnc32)cc1Cl	71.7%	79%
c1c2c(cc3sc(N4CCCCC4)nc13)OCO2	56%	44.2%
Brc1ccc(-c2nnc3sc(CN4CCC5(CC4)OCCO5)cn23)cc1	68.3%	61.4%
N#Cc1ccccc1N/C=C/C(=O)c1ccc(Cl)cc1	48.7%	53.1%
N/C(=N\OC(=O)c1ccc(Cl)cc1)c1ccn[nH]1	94.7%	91%
COc1ccccc1NC(=O)CSc1ccc(-c2ccc(-n3ccnc3)cc2)nn1	47%	38.6%
Cc1ccc(-c2nc3ccccc3[nH]2)s1	58.9%	58.2%
Cc1cccc(CS(=O)(=O)c2ncc(Cl)c(C(=O)Nc3nnc(C(C)C)s3)n2)c1	93.5%	86.1%
Oc1cccc(-c2nnc(-c3cccc(O)c3)nn2)c1	89%	84.2%
COc1ccc(C(=O)Nc2ccccc2C(=O)Nc2cccnc2)cc1	58.9%	55.5%
CC(C)CC(NC(=O)OCc1ccccc1)C(=O)NC(Cc1ccccc1)C(=O)CCl (stereo not drawn) (Cbz-Leu-Phe-CH2Cl; configuration not given here)	62.3%	98%
Clc1ccccc1-c1nnc(-c2ccc3c(c2)OCO3)o1	53.9%	50.7%
O=C(Nc1nnc(-c2ccccc2)o1)NC1CCCCC1	34.9%	55.4%
CC/C(=N\NC(=O)c1csc(C)c1C)c1cccs1	57.8%	55.5%
Cc1ccc(S(=O)(=O)n2ccc3c(OCCOCCNCc4ccc(F)cc4)cccc32)cc1	15.8%	26.4%
O=C(c1ccncc1)N1CCN(c2cc(-c3ccccc3)nc3cc(-c4cccc(Cl)c4)nn23)CC1	-0.725%	-15.8%
Cc1ccc2nc(-c3ccc(NC(=O)C4CCCO4)cc3)[nH]c2c1 (stereo not drawn)	72.2%	71.9%
CC(C)c1ccc(/C=N/NC(=O)c2ccccn2)cc1	86.9%	76.6%
COc1ccc(C(=O)Nc2ccc3ncccc3c2)cc1	87.7%	85.3%
Cc1ccc(C(=O)Nc2ccc(Cl)cc2C)c(Cl)c1	56.7%	39.9%
Cc1ccc(C(=O)O/N=C(\N)c2ccc(Br)cc2)cc1C	82.5%	88.2%
O=C(Nc1ccc(N2CCOCC2)cc1)c1cnccn1	84.4%	82.8%

SMILES	activity [1]	activity [2]
O=C(/C=C/c1ccco1)Nc1ccc2c(c1)OCCO2	71.8%	65.1%
C/C(=N\NC(=O)COc1ccc(C(C)(C)C)cc1)c1cc2ccccc2o1	89.2%	84.2%
Nc1nnnn1/N=C/C(Br)=C/c1ccccc1	68.6%	88.8%
Fc1ccc(-c2cnn3c(-c4cccs4)ccnc23)cc1	61.2%	59.4%
CN(C)c1cccc(C(=O)Nc2nc3ccccc3[nH]2)c1	90.2%	78.5%
CCOC(=O)N1CCN(C(=O)c2ccc(Cn3c(=S)[nH]c4ccc(Br)cc4c3=O)cc2)CC1	73.5%	58.9%
CCOc1ccc(C(=O)Nc2nnc(SCC(=O)NCC3CCCO3)s2)cc1 (stereo not drawn)	96.1%	96.3%
COc1cccc2sc(N(C)c3ccccc3)nc12	58.3%	61.2%
O=Cc1s/c(=N\S(=O)(=O)c2ccccc2)n(CCCCl)c1Cl	94.2%	88.6%
Cc1ccc2nc(-c3ccc(NC(=O)COC(=O)c4cncc(Br)c4)cc3)sc2c1	60.7%	60.1%
COCCN(C(=O)COC(=O)c1c(NC(C)=O)sc(C)c1C)c1c(N)n(Cc2ccccc2)c(=O)[nH]c1=O	58.8%	65.8%
C#Cc1ccc([C@@H]2C=C(C(=O)Nc3ccccc3)O[C@H](OCC)[C@H]2CCCO)cc1	90.8%	91.5%
Cc1ccc2[nH]c(-c3ccccc3)cc(=O)c2c1	64.8%	63%
Cc1ccc(C2CC(c3cccs3)=NN2C(=O)CCl)cc1 (stereo not drawn)	98.8%	98%
O=C(c1ccc2c3n(nc2c1)-c1ccccc1CO3)N1CCCCC1	79.2%	78.4%
O=C(Nc1ccc(-c2cn3ccccc3n2)cc1)c1cccs1	76.2%	66.1%
CNc1nc(N/N=C/c2cc([N+](=O)[O-])ccc2F)nc(Nc2ccccc2)n1	71.5%	86.5%
O=C(Nc1nc2cc3c(cc2s1)OCCO3)c1ccc([N+](=O)[O-])o1	63.8%	84.1%
CCOC(=O)CSc1nc2cc(OC)ccc2cc1C#N	74.7%	80.4%
COC(=O)c1cccc(NC(=O)c2cc3ccccc3o2)c1	57.4%	58.6%
Cc1ccc(C2=NN(C(=O)CCl)C(c3cccs3)C2)o1 (stereo not drawn)	99.6%	99.1%
O=C(NC(=S)Nc1ccccn1)c1ccccc1	77.8%	76.8%
